# Data from PubChem BioAssay (NCATS).
# Records with an inconclusive call do not appear. Where a call stands in place of a potency, no number is given. A number with no mark means an inactive call. Active and inactive are the calls of the source. Calls follow the shape of the full dose curve; tested in HEK293 reporter line.
# Assay: qHTS for Inhibitors of the Functional Ribonucleoprotein Complex (vRNP) of Lassa (LASV) Arenavirus: LASV Primary Screen - GLuc reporter signal (AID 1347082); also: nearly all actives have a fitted effect of over 60% in size
# Conditions: LASV minigenome vRNP, Gaussia luciferase reporter; series mostly up to 57.5 µM
# Potency is read from the fitted curve at half-maximal effect.
Compound,Potency,"activity change, negative = inhibition"
Cc1c(O)ccoc1=O,inactive,–
CCCCCCC[C@@H](C/C=C/CCC(=O)N(C)C/C(=C/Cl)C/C(=C\C(=O)N1CC(OC)=CC1=O)OC)OC,inactive,–
CC/C=C\CC1=C(C)CCC1=O,inactive,–
C/C=C1\NC(=O)[C@H](C)NC(=O)[C@@H](NC(=O)[C@H](Cc2ccc(O)cc2)NC(=O)[C@@H](NC(=O)/C(C)=C/C)C(C)C)[C@@H](C)OC(=O)[C@H](CC(C)C)NC(=O)[C@@H](CCC(=O)O)NC1=O,inactive,–
Cc1c(O)c(C)c2c(c1O)C(=O)C[C@@H](c1ccccc1)O2,inactive,–
CCCC(=O)C(C)=O,inactive,–
COc1ccc(C2OCC3(O)C(c4ccc(OC)c(OC)c4)OCC23)cc1OC (stereo not given),inactive,–
CN1c2c(nc(N)[nH]c2=O)NCC1CNc1ccc(C(=O)NC(CCC(=O)O)C(=O)O)cc1 (stereo not given),inactive,–
CCCC(=O)OCc1ccccc1,inactive,–
C=CC1CN2CCC1CC2C(O)c1ccnc2ccc(OC)cc12 (stereo not given),inactive,–
CC(C)CCC[C@@H](C)[C@@H]1CC[C@H]2C3=CC=C4CC(O)CC[C@]4(C)[C@H]3CC[C@@]21C (stereo not given in full),inactive,–
CS[C@H]1SC[C@@H]2C(=O)N(C)[C@H](C(C)C)C(=O)OC[C@H](NC(=O)c3cnc4ccccc4n3)C(=O)N[C@H](C)C(=O)N(C)[C@@H]1C(=O)N(C)[C@H](C(C)C)C(=O)OC[C@H](NC(=O)c1cnc3ccccc3n1)C(=O)N[C@H](C)C(=O)N2C,0.0611 µM (active),–
CCCCCCCCCCCC(=O)c1c(O)cccc1O,inactive,–
Oc1cc(O)cc(-c2cc3ccc(O)cc3o2)c1,inactive,–
CC1CCC(C(C)[C@H]2CCC3C4CC(=O)C5C[C@@H](O)CC[C@]5(C)C4CC[C@@]32C)=NC1 (stereo not given in full),inactive,–
O=c1ccc2cc3ccoc3cc2o1,inactive,–
CC[C@@H](O)C[C@H]1CCC[C@@]2(C[C@@H]3OC(=O)/C=C/[C@@](C)(O)[C@@H](O)[C@H](C)[C@@H](O)[C@H](OC4CCC(N(C)C)C(C)O4)[C@@H](O)[C@](C)(O)CCCCC/C=C/[C@@H]4CC(C)(C)O[C@@]4(O)C[C@H](O2)[C@H]3C)O1 (stereo not given in full),inactive,–
Cn1cnc2c(ncn2[C@@H]2O[C@H](CO)[C@@H](O)[C@H]2O)c1=N,inactive,–
CCCCCc1cccc(=O)o1,inactive,–
CC(CCC(=O)O)C1CCC2C3CC(O)C4CC(O)CC[C@]4(C)C3CCC12C (stereo not given in full),inactive,–

Compound,Potency,"activity change, negative = inhibition"
COc1ccc(C[C@@H](C)[C@@H](C)Cc2ccc(OC)c(OC)c2)cc1OC,21.7 µM (active),–
COc1ccc2c(Oc3ccc(NC(=O)c4c(C)n(CC(C)(C)O)n(-c5ccccc5)c4=O)nc3)ccnc2c1,inactive,–
CCCCCCCCOC(C)=O,inactive,–
C#CCCC/C(=C\C(=O)N(C)[C@H](C(=O)N(C)[C@H](C(=O)N(C)[C@H](C(=O)N(C)[C@H](C(N)=O)C(C)C)C(C)C)C(C)C)C(C)C)OC,inactive,–
CC1CCC[C@H](O)CCCCCc2cc(O)cc(O)c2C(=O)O1 (stereo not given in full),inactive,–
CCCCCCCCCCCCCC,inactive,–
CC1C(c2ccccc2)OC(=O)N1C (stereo not given),inactive,–
O=C(/C=C/c1ccc(O)c(O)c1)c1ccc(O)cc1O,inactive,–
COc1cc(C/C=C\c2ccccc2)c(OC)cc1O,inactive,–
COc1ccc(CNC(=S)NCc2ccc(OC)cc2)cc1,inactive,–
O=C1C=C(O)c2c(O)cc(O)c(O)c2C1=O,inactive,–
CCCCC[C@H](O)/C=C/C=C\C/C=C\C=C\[C@@H](O)CCCC(=O)O,–,2.34% [at 0.757 µM]
O=C(OCC1OC(Oc2ccc(O)cc2)C(O)C(O)C1O)c1ccccc1 (stereo not given),inactive,–
CC(c1c(O)c2ccccc2[nH]c1=O)C1(C)CCC(O)C(C)(C)O1 (stereo not given),inactive,–
C[C@@]12C[C@@]3(O)O[C@@H](O1)[C@]1(COC(=O)c4ccccc4)[C@@H]3C[C@@]12O[C@@H]1O[C@H](CO)[C@@H](O)[C@H](O)[C@@H]1O,inactive,–
N[C@@H](CCCCNC(=O)CCCC[C@@H]1SC[C@H]2NC(=O)N[C@H]12)C(=O)O,inactive,–
CC12C=CC(=O)C=C1CCC1C2C(=O)CC2(C)C(=O)CCC12 (stereo not given),inactive,–
COc1cc2cc(Oc3ccc4ccc(=O)oc4c3)c(=O)oc2cc1O[C@@H]1O[C@H](CO)[C@@H](O)[C@H](O)[C@H]1O,inactive,–
CC(C)(O)Cc1ccccc1,inactive,–
Cc1c(O)c2ccccc2oc1=O,inactive,–

# Assay: qHTS for Inhibitors of the Functional Ribonucleoprotein Complex (vRNP) of Lassa (LASV) Arenavirus: Viability assay - alamar blue signal for LASV Primary Screen (AID 1347083); also: nearly all actives have a fitted effect of over 80% in size
# Conditions: cell viability, alamar blue fluorescence (LASV minigenome counter-screen); series mostly up to 57.5 µM
Compound,Potency,"activity change, negative = reduced viability"
Cc1c(O)ccoc1=O,inactive,–
CCCCCCC[C@@H](C/C=C/CCC(=O)N(C)C/C(=C/Cl)C/C(=C\C(=O)N1CC(OC)=CC1=O)OC)OC,inactive,–
CC/C=C\CC1=C(C)CCC1=O,inactive,–
C/C=C1\NC(=O)[C@H](C)NC(=O)[C@@H](NC(=O)[C@H](Cc2ccc(O)cc2)NC(=O)[C@@H](NC(=O)/C(C)=C/C)C(C)C)[C@@H](C)OC(=O)[C@H](CC(C)C)NC(=O)[C@@H](CCC(=O)O)NC1=O,inactive,–
Cc1c(O)c(C)c2c(c1O)C(=O)C[C@@H](c1ccccc1)O2,inactive,–
CCCC(=O)C(C)=O,inactive,–
COc1ccc(C2OCC3(O)C(c4ccc(OC)c(OC)c4)OCC23)cc1OC (stereo not given),inactive,–
CN1c2c(nc(N)[nH]c2=O)NCC1CNc1ccc(C(=O)NC(CCC(=O)O)C(=O)O)cc1 (stereo not given),inactive,–
CCCC(=O)OCc1ccccc1,inactive,–
C=CC1CN2CCC1CC2C(O)c1ccnc2ccc(OC)cc12 (stereo not given),inactive,–
CC(C)CCC[C@@H](C)[C@@H]1CC[C@H]2C3=CC=C4CC(O)CC[C@]4(C)[C@H]3CC[C@@]21C (stereo not given in full),inactive,–
CS[C@H]1SC[C@@H]2C(=O)N(C)[C@H](C(C)C)C(=O)OC[C@H](NC(=O)c3cnc4ccccc4n3)C(=O)N[C@H](C)C(=O)N(C)[C@@H]1C(=O)N(C)[C@H](C(C)C)C(=O)OC[C@H](NC(=O)c1cnc3ccccc3n1)C(=O)N[C@H](C)C(=O)N2C,0.0109 µM (active),–
CCCCCCCCCCCC(=O)c1c(O)cccc1O,inactive,–
Oc1cc(O)cc(-c2cc3ccc(O)cc3o2)c1,inactive,–
CC1CCC(C(C)[C@H]2CCC3C4CC(=O)C5C[C@@H](O)CC[C@]5(C)C4CC[C@@]32C)=NC1 (stereo not given in full),inactive,–
O=c1ccc2cc3ccoc3cc2o1,inactive,–
CC[C@@H](O)C[C@H]1CCC[C@@]2(C[C@@H]3OC(=O)/C=C/[C@@](C)(O)[C@@H](O)[C@H](C)[C@@H](O)[C@H](OC4CCC(N(C)C)C(C)O4)[C@@H](O)[C@](C)(O)CCCCC/C=C/[C@@H]4CC(C)(C)O[C@@]4(O)C[C@H](O2)[C@H]3C)O1 (stereo not given in full),inactive,–
Cn1cnc2c(ncn2[C@@H]2O[C@H](CO)[C@@H](O)[C@H]2O)c1=N,inactive,–
CCCCCc1cccc(=O)o1,inactive,–
CC(CCC(=O)O)C1CCC2C3CC(O)C4CC(O)CC[C@]4(C)C3CCC12C (stereo not given in full),inactive,–

Compound,Potency,"activity change, negative = reduced viability"
COc1ccc(C[C@@H](C)[C@@H](C)Cc2ccc(OC)c(OC)c2)cc1OC,6.11 µM (active),–
COc1ccc2c(Oc3ccc(NC(=O)c4c(C)n(CC(C)(C)O)n(-c5ccccc5)c4=O)nc3)ccnc2c1,inactive,–
CCCCCCCCOC(C)=O,inactive,–
C#CCCC/C(=C\C(=O)N(C)[C@H](C(=O)N(C)[C@H](C(=O)N(C)[C@H](C(=O)N(C)[C@H](C(N)=O)C(C)C)C(C)C)C(C)C)C(C)C)OC,inactive,–
CC1CCC[C@H](O)CCCCCc2cc(O)cc(O)c2C(=O)O1 (stereo not given in full),inactive,–
CCCCCCCCCCCCCC,inactive,–
CC1C(c2ccccc2)OC(=O)N1C (stereo not given),inactive,–
O=C(/C=C/c1ccc(O)c(O)c1)c1ccc(O)cc1O,inactive,–
COc1cc(C/C=C\c2ccccc2)c(OC)cc1O,inactive,–
COc1ccc(CNC(=S)NCc2ccc(OC)cc2)cc1,inactive,–
O=C1C=C(O)c2c(O)cc(O)c(O)c2C1=O,inactive,–
CCCCC[C@H](O)/C=C/C=C\C/C=C\C=C\[C@@H](O)CCCC(=O)O,–,18.4% [at 0.757 µM]
O=C(OCC1OC(Oc2ccc(O)cc2)C(O)C(O)C1O)c1ccccc1 (stereo not given),inactive,–
CC(c1c(O)c2ccccc2[nH]c1=O)C1(C)CCC(O)C(C)(C)O1 (stereo not given),inactive,–
C[C@@]12C[C@@]3(O)O[C@@H](O1)[C@]1(COC(=O)c4ccccc4)[C@@H]3C[C@@]12O[C@@H]1O[C@H](CO)[C@@H](O)[C@H](O)[C@@H]1O,inactive,–
N[C@@H](CCCCNC(=O)CCCC[C@@H]1SC[C@H]2NC(=O)N[C@H]12)C(=O)O,inactive,–
CC12C=CC(=O)C=C1CCC1C2C(=O)CC2(C)C(=O)CCC12 (stereo not given),inactive,–
COc1cc2cc(Oc3ccc4ccc(=O)oc4c3)c(=O)oc2cc1O[C@@H]1O[C@H](CO)[C@@H](O)[C@H](O)[C@H]1O,inactive,–
CC(C)(O)Cc1ccccc1,inactive,–
Cc1c(O)c2ccccc2oc1=O,inactive,–
